Experiment [1] can be described thus: inhibitors of TNFa-induced NFkB p65 translocation, primary screen, imaging, HUVEC, MLSMR starter and 10KST1 sets (AID 438;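 active means inhibition above 20% together with a positive visual image hit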;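 further: compound added about 3h40 before a 20 min TNFalpha stimulation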;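 on inhibition: signal is the nuclear over cytoplasmic p65 intensity ratio per well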). Particulars: HUVEC TNFa-induced p65 nuclear translocation; cell count: measured here: nuclei count (cytotoxicity indicator), at 2.08 µM unless noted; inhibition: at 2 µM, stronger effect = higher value unless noted.
Experiment [2] in a line: inhibitors of mutant huntingtin aggregation, primary screen, imaging, exon1htt(103Q)mCFP cells, high-content imaging (AID 483;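 active means visual image review flags a hit and inhibition of aggregation exceeds 20%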;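 further: compound exposure lasted 3 days before fixation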;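 on nuclei count: percent of the per-plate median nuclei count of sample wells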). The conditions noted are these: exon1htt(103Q)mCFP cell line, aggregate imaging, at 2 µM; inhibition of aggregation: stronger effect = higher value; nuclei count: measured here: cell count, toxicity.
The nature of experiment [3]: inhibitors of E-selectin induction by TNFa, primary screen, imaging, HUVEC, immunofluorescence, MLSMR starter and 10KST1 sets (AID 487;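 active means visually confirmed hit in the image check and inhibition above 20%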;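 on inhibition: signal is fraction of cell area covered by stained E-selectin grains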;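 on nuclei count: 100% = median nuclei count of all wells on the same plate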). The conditions noted are these: HUVEC TNFalpha-induced E-selectin immunofluorescence imaging, at 2 µM; inhibition: stronger effect = higher value; nuclei count: measured here: cell number, toxicity.
Experiment [4] is described as follows: DUSP6 inhibitors restoring Erk phosphorylation by chemical complementation, primary imaging in DUSP6-transfected HeLa (AID 609;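 active means compounds giving at least 50% inhibition in the cell-based MKP-3 phosphatase rescue imaging test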;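 on inhibition: phospho-Erk level distribution per well compared with pooled transfected vehicle control wells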). Particulars: HeLa MKP-3 transfected, phospho-Erk imaging KS statistic, at 10 µM.
Experiment [5] has as its target Dual specificity protein phosphatase 6 (Homo sapiens) (UniProt Q16828). Described as above. Particulars: HeLa MKP-3 transfected, phospho-Erk imaging KS statistic, at 10 µM, stronger effect = higher value.
In experiment [6] the target is Voltage-gated potassium channel subunit beta-2 (Rattus norvegicus) (UniProt P62483). In words: KvBeta enzyme negative modulators, primary screen, biochemical, NADPH fluorescence (AID 622;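 active means fluorescence slope higher than the sample average by over 3 SD, cut at about -0.22 in these data, passing the limit was not always enough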;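 further: slope of raw intensity against log time taken from 70 to 1610 s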). Particulars: recombinant KvBeta, 4-cyanobenzaldehyde reduction, at 10 µM, stronger effect = higher value.
Experiment [7] shares this target. In words: KvBeta positive modulators, primary screen, biochemical, NADPH fluorescence (AID 623;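 active means NADPH fluorescence slope more negative than the mean of all samples by about 3 SD, 99.7% confidence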;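 further: fluorescence intensity change per second fitted from 20 to 320 s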). The conditions noted are these: Recombinant KvBeta, NADPH fluorescence decrease slope, 10 min; at 10 µM; stronger effect = lower value.
The target in experiment [8] is Alpha-2C adrenergic receptor (Homo sapiens) (UniProt P18825). In words: modulators of alpha2C/GIRK thallium flux, primary screen, cell-based, HEK293 alpha2C/GIRK1/2 (AID 624;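 active means fluorescence slope after compound addition differing from the mean of all screened samples at 99.7% confidence, in either direction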;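 further: slope of fluorescence ratio to pre-addition baseline per second over 15 to 24 s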). The conditions noted are these: thallium flux BTC fluorescence, at 10 µM, actives lie on both sides.
The nature of experiment [9]: inhibitors of larval lipid processing in zebrafish, primary screen, whole organism, PED6 fluorescence, gall bladder and intestine (AID 686;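 active means a full or partial loss of lipid-probe fluorescence in the fish gall bladder, intestine or both, judged by eye; inactive means no fluorescence loss, or compound toxic to the fish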;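 further: larvae 5 to 7 days old with five fish per well; signal comes from phospholipase A2 cleavage of quenched PED6 carried via bile; overnight exposure to compound and PED6 before scoring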). The conditions noted are these: Zebrafish larvae PED6 lipid processing, fluorescence scoring.
A short description of experiment [10]: inhibitors of Chlamydomonas gravitaxis, primary screen, whole organism, Chlamydomonas reinhardtii, WT vs cilia-less mutant, absorbance, 96-well (AID 463189).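 Further: 0% = wild type cc124 cells in DMSO and 100% = ciliumless bld1 mutant cells.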 Particulars: OD600 absorbance, 2 days, at 10 µM, stronger effect = higher value.
Experiment [11] can be described thus: inhibitors of Sendai virus-induced IRF3 signaling, primary screen, TLR/RLR signaling modifier project, cell-based, Sendai virus stimulus, luciferase, 10K MLSCN set (AID 602276;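 active means inhibition at or above 50% at 10 µM; inactive means inhibition below 50%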;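 further: firefly luciferase from ISG56 promoter only with Renilla not read in this screen; 0% = Sendai virus plus DMSO and 100% = medium plus DMSO without virus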). Particulars: HEK293 RL24 IRF3 luciferase reporter, at 10 µM, stronger effect = higher value.
A short description of experiment [12]: inhibitors of poly I:C-induced TLR3 signaling, primary screen, cell-based, poly I:C stimulus, luciferase, 10K MLSCN set (AID 602277;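 active means inhibition of the reporter signal at or above 50%; inactive means inhibition below 50%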). Particulars: HEK293-TLR3 RL24 IRF3 luciferase reporter, at 10 µM, stronger effect = higher value.
Experiment [13] deals with Muscarinic acetylcholine receptor M4 (Homo sapiens) (UniProt P08173). In words: compounds altering M4/GIRK thallium flux, either direction, primary screen, M4 allosteric agonist project, cell-based, HEK293 M4/GIRK, BTC-AM (AID 625;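 active means fluorescence slope after compound addition differing from the mean of all tested samples at 99.7% confidence, mostly higher but some lower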;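 further: thallium influx through GIRK channels coupled to M4 in HEK293 cells with BTC-AM dye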). The conditions noted are these: at 10 µM, actives lie on both sides.
Experiment [14] addresses Solute carrier family 12 member 5 (Homo sapiens) (UniProt Q9H2X9). Kind of experiment: KCC2 modulators in sodium-free buffer, confirmation, cell-based, HEK293 KCC2, thallium flux, secondary assay (AID 1713;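 active means thallium flux slope above the same plate's solvent-only control mean plus 3 SD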). The conditions noted are these: FluoZin2 fluorescence, at 10 µM, stronger effect = higher value.
For experiment [15] the target is unchanged. In words: KCC2 modulators without ouabain present, confirmation, cell-based, HEK293 KCC2, thallium flux, FluoZin2, secondary assay 2 (AID 1715;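 active means thallium flux slope more than 3 SD above or below the plate's solvent-only control mean, mostly below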;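 further: raw slope with 0.1% DMSO as baseline and bumetanide as block control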). The conditions noted are these: HEK293-KCC2, thallium flux FluoZin2 fluorescence; at 10 µM; actives lie on both sides.
A short description of experiment [16]: thallium flux modulation in parental HEK cells, confirmation, counter-screen for KCC2 modulator project, cell-based, counterscreen 1 (AID 1716;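 active means thallium flux rate significantly above the same plate's solvent-only control wells, beyond their mean plus 3 SD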). The conditions noted are these: HEK293 parental cells, thallium flux FluoZin2, ouabain; at 10 µM; baseline-ratio fluorescence slope, 10–20 s after thallium.
The target of experiment [17] is Solute carrier family 12 member 5 (Homo sapiens) (UniProt Q9H2X9). Kind of experiment: KCC2 inhibitors and activators, ouabain retest, confirmation, HEK-KCC2 cells (AID 1717;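 active means thallium flux slope beyond 3 SD from same-plate DMSO control mean in most replicates, usually higher, sometimes lower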;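 further: slope of initial-normalized fluorescence between seconds 10 and 20 after thallium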). The conditions noted are these: HEK293-KCC2, thallium flux FluoZin2 fluorescence, at 10 µM, bidirectional: low = inhibitor, high = activator.
Where [18] appears, read: measured here: cell density z-score.
Setting [19] is: measured here: nuclear c-Myc green intensity z-score.
[20] abbreviates: measured here: nuclear pErk red intensity z-score, stronger effect = higher value.

Several values for one entry are separate records, joined by “and”; a condition that tells them apart may be missing. Equal values may be shown once. This is one part of the list. Inconclusive results are not listed. Activity calls are given as the source filed them.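 How the source made its calls, unless noted: active means inhibition at or above 50% relative to wild type and mutant plate controls; inactive means inhibition below 50%.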

Solute carrier family 12 member 5 (Homo sapiens), sequence (Q9H2X9 whole entry, looked up): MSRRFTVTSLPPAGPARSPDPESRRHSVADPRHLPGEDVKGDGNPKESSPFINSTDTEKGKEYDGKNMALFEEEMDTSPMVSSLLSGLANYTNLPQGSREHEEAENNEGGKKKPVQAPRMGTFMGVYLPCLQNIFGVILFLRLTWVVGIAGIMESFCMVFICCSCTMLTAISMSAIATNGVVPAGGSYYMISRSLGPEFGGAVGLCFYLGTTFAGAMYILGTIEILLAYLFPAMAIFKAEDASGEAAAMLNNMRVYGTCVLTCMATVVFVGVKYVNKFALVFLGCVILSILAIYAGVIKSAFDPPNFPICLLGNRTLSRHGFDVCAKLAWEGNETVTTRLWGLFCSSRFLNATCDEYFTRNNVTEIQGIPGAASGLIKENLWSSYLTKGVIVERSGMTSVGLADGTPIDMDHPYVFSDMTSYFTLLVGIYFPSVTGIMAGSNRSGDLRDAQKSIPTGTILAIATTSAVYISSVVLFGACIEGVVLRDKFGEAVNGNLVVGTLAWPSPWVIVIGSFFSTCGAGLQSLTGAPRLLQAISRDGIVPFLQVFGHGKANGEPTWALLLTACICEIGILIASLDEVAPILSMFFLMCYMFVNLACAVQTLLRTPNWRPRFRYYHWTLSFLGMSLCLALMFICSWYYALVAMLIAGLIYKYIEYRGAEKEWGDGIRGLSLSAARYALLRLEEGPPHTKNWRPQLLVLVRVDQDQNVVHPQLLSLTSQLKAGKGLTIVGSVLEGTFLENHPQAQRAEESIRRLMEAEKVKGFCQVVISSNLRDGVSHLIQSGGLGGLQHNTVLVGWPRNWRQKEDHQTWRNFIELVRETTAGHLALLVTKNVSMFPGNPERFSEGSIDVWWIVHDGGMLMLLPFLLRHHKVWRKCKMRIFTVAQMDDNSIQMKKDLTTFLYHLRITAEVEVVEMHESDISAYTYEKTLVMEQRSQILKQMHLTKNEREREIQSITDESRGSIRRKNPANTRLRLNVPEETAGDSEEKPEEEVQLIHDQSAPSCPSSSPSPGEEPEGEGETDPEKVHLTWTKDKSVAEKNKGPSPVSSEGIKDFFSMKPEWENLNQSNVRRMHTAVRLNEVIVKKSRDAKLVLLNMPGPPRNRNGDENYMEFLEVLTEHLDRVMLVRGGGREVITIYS
Voltage-gated potassium channel subunit beta-2 (Rattus norvegicus), sequence (P62483 whole entry, looked up): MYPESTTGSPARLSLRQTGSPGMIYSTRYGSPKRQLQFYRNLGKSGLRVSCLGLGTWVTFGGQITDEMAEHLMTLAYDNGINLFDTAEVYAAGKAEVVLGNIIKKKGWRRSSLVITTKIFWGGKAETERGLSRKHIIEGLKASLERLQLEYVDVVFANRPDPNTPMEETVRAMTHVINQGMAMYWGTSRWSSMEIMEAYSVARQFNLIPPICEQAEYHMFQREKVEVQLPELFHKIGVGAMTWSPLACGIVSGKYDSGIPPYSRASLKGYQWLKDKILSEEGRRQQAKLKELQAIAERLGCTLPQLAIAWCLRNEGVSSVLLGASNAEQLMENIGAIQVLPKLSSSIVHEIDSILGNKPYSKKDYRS
Dual specificity protein phosphatase 6 (Homo sapiens), sequence (Q16828 whole entry, looked up): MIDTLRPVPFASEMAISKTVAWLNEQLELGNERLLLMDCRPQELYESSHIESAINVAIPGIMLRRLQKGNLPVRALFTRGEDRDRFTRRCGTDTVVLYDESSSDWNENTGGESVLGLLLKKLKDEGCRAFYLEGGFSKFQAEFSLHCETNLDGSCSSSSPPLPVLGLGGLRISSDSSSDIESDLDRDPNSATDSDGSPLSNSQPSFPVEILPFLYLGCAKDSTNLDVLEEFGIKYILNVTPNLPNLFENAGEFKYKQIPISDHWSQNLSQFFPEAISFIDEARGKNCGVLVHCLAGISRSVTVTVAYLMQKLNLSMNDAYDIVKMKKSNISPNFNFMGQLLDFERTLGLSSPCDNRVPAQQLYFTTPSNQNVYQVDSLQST
Alpha-2C adrenergic receptor (Homo sapiens), sequence (P18825 whole entry, looked up): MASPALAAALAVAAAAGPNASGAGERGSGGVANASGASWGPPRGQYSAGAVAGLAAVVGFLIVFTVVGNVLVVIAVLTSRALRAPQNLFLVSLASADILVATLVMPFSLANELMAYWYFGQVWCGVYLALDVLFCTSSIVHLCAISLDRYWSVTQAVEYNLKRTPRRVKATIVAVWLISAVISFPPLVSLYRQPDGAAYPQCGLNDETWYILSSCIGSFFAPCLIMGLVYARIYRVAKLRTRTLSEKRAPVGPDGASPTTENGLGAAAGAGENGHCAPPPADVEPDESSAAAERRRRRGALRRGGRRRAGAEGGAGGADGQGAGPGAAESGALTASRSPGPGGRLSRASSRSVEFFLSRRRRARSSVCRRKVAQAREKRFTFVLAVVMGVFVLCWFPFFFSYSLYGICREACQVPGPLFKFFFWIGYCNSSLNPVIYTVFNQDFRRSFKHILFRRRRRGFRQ
Muscarinic acetylcholine receptor M4 (Homo sapiens), sequence (P08173 whole entry, looked up): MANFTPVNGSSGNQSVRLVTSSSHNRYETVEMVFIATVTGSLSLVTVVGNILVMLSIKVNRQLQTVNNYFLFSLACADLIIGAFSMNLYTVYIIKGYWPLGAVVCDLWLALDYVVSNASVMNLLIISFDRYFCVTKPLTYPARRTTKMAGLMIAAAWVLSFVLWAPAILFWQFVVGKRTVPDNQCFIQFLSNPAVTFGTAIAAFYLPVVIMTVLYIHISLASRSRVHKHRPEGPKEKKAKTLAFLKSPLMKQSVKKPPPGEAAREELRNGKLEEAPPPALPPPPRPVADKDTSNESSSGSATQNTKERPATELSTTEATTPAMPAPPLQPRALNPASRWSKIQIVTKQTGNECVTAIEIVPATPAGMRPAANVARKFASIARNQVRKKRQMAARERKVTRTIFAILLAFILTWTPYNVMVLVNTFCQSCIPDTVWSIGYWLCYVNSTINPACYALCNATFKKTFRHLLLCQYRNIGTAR

In the case of `CC[N+]1(C)CCCC(OC(=O)C(O)(c2ccccc2)c2ccccc2)C1` (stereo not given), the cell count in experiment [1] was determined as 672. For the same molecule, the inhibition in experiment [1] was -11.6% (inactive); in [3], -116% (inactive); in experiment [5] it was 5.42% (inactive); in [10] it was -2.15% (inactive); in [11] it was -2.74% (inactive); in experiment [12], 37.1% (inactive). In addition, in experiment [2], the inhibition of aggregation is -2.7% (inactive). Also, the nuclei count stood at 107% in experiment [2] and 119% in experiment [3]. The figures for the z-score in experiment [4] (setting [18]), in experiment [4] (setting [19]) and in experiment [4] (setting [20]) were 1.46, -0.0245 and -0.802, respectively. Further, the fluorescence slope in experiment [6] was -0.46 (inactive). Besides, the NADPH fluorescence slope in experiment [7] is -4.6e-05 (inactive). The slope in experiment [8] is 0.0046 (inactive). The call in experiment [9] was inactive.

`O=C1NC(=O)C(C/C=C/c2ccccc2)C(=O)N1` gave a cell count in experiment [1] of 678. The inhibition in experiment [1] was -2.2% (inactive); in experiment [3], 29.3% (inactive); in experiment [5], 16.5% (inactive); in experiment [10], -5.46% (inactive). Moreover, the nuclei count in experiment [3] worked out at 154%. Besides, the figures for the z-score in experiment [4] (setting [18]), in experiment [4] (setting [19]) and in experiment [4] (setting [20]) were 0.051, 0.145 and 0.14, respectively. In addition, the fluorescence slope in [6] was -0.473 (inactive); in experiment [13] it was 0.00573 (inactive). Moreover, the NADPH fluorescence slope in experiment [7] was -4.7e-05 (inactive). Besides, the molecule was classed as inactive in experiment [9]. The normalised thallium flux (F/F0 slope) in experiment [14] was 0.00969 (inactive). Further, the normalized thallium flux in [15] was 0.0324 (inactive). For the same molecule, in [16], the thallium flux rate (normalised fluorescence) was 0.0082 (inactive). Further, in experiment [17], the raw Tl+ flux slope (below DMSO = inhibition, above = activation) was 0.0194 (inactive).

On to `CC(=O)[C@@]1(O)CC[C@H]2[C@@H]3CC=C4C[C@@H](O)CC[C@]4(C)[C@H]3CC[C@@]21C`, for which, in experiment [1], the cell count was determined as 618. In addition, the inhibition in [1] is -10.4% (inactive); in [3], -57.3% (inactive); in [5], 7.39% (inactive); in experiment [10] it was -4.89% (inactive); in experiment [11], 9% (inactive); in [12], 26.8% (inactive). Moreover, in experiment [2], the inhibition of aggregation is 4% (inactive). Besides, the nuclei count in experiment [2] is 99.3%; in experiment [3], 129%. Besides, the z-score in [4] (setting [18]) was -0.0512; in experiment [4] (setting [19]), -0.687; in experiment [4] (setting [20]) it was -0.36. Also, in [6], the fluorescence slope is -0.451 (inactive). Also, the NADPH fluorescence slope in [7] was -5.3e-05 (inactive). In addition, the slope in [8] was 0.00537 (inactive). In addition, the molecule was classed as inactive in experiment [9].

Take `CC(NC(C)(C)C)C(=O)c1cccc(Cl)c1` (stereo not given): the cell count in [1] was determined as 651. In addition, the inhibition was -1.3% (inactive) in [1]; -75.7% (inactive) in experiment [3]; 12.4% (inactive) in experiment [5]; -4.32% (inactive) and 13.4% (inactive) in experiment [10]; 11.7% (inactive) in [11]; 29.6% (inactive) in experiment [12]. Moreover, in experiment [2], the inhibition of aggregation is 4% (inactive). Also, the nuclei count is 102% in experiment [2] and 132% in experiment [3]. Moreover, the z-score in experiment [4] (setting [18]) was -0.59; in experiment [4] (setting [19]), 0.546; in experiment [4] (setting [20]), -0.888. In addition, the fluorescence slope in [6] was -0.447 (inactive). In addition, in experiment [7], the NADPH fluorescence slope is -3.7e-05 (inactive). For the same molecule, the slope in experiment [8] is 0.00462 (inactive). For the same molecule, in experiment [9], the call was inactive.

For `COC1=CC(=O)OC(/C=C/c2ccccc2)C1` (stereo not given), the cell count in experiment [1] turned out to be 562. The inhibition is 0.9% (inactive) in experiment [1]; 1.6% (inactive) in [3]; 25.7% (inactive) in experiment [5]; -16.3% (inactive) in [10]; 0.4% (inactive) in [11]; -0.629% (inactive) in [12]. In experiment [2], the inhibition of aggregation was 17.4% (inactive). Also, the nuclei count in [2] was determined as 92%; in experiment [3], 112%. Besides, the z-score was 1.47 in experiment [4] (setting [18]), -1.75 in experiment [4] (setting [19]) and -1.36 in experiment [4] (setting [20]). In addition, in experiment [6], the fluorescence slope was -0.448 (inactive). Besides, the NADPH fluorescence slope in experiment [7] is -5.6e-05 (inactive). For the same molecule, in experiment [8], the slope was 0.00584 (inactive). The molecule was called inactive in experiment [9].

These data come from PubChem BioAssay.
